The whole screen tested about 4,400 compounds, of which about 390 (8.9%) showed an effect of 50% or more. The sample holds strong results, similar compounds and a random draw of the others, so the mix is not that of the screen.
Tested on: Trypanosoma brucei
Experiment: DNDI: Inhibition of Human African Trypanosomiasis, SBRI 427, in vitro at 2 ug.mL-1
Format: functional

Structure (SMILES) | % inhibition
CC(C)c1ccccc1Oc1ncccc1/C(N)=N/O | 7%
Cc1ccc(-c2nc(CNC(c3ccccc3)c3ccccc3)co2)cc1 | -9%
Cc1ccc(/C(=N/O)NC2CCCC2)c(Oc2ccc3oc4ccccc4c3c2)n1 | 99%
CN(Cc1ccco1)/C(=N\O)c1ccc(Oc2cc(Cl)ccc2Cl)nc1 | -12%
Cc1ccc(/C(=N/O)NC2CC(C)CC(C)(C)C2)c(OCC(C)C)n1 (stereo not given) | 97%
Cc1ccc(/C(=N/O)NCC(C)C)c(Oc2cccc(C(C)C)c2)n1 | 3%
CCCN(CCC)Cc1coc(-c2ccccc2Cl)n1 | 16%
COc1ccc(-c2nc(CN3CCN(C)CC3)co2)cc1 | 4%
COCC(C)NCc1coc(-c2ccccc2C)n1 (stereo not given) | 9%
CCC(CC)N/C(=N\O)c1cccnc1Oc1ccccc1SC | 99%
CCc1ccc(Oc2ncccc2/C(=N/O)NCCOC)cc1 | 86%
O/N=C(/c1ccnc(Oc2ccc(Cl)cc2)c1)N1CCCCCC1 | 18%
O/N=C(\NCc1ccccc1)c1ccc(Oc2ccc(-n3ccnc3)cc2)nc1 | 16%
Cn1nc(C(C)(C)C)cc1NCc1coc(-c2cccc3ccccc23)n1 | 25%
Oc1ccc(-c2nc(CNC34C[C@H]5C[C@@H](C3)C[C@@H](C4)C5)co2)cc1 | 23%
CC1CN(Cc2coc(-c3ccc(Cl)cc3Cl)n2)CC(C)O1 (stereo not given) | 14%
O/N=C(\NC1CCC1)c1ccnc(Oc2cc(Cl)ccc2Cl)c1 | 95%
O=Cc1nccn1Cc1coc(-c2ccc(F)cc2)n1 | -8%
CN(Cc1coc(-c2ccc(F)cc2)n1)C(c1ccccc1)c1ccccc1 | -2%
C=CCN(CC=C)Cc1coc(-c2ccc(OC)cc2)n1 | 1%
CCC(C)(C)N/C(=N\O)c1ccc(C)nc1Oc1cc(Cl)ccc1Cl | 63%
CC(C)c1nccn1Cc1coc(-c2ccc(OC(F)(F)F)cc2)n1 | 56%
Cc1ccc2cccc(Oc3cc(/C(N)=N/O)ccn3)c2n1 | 7%
Cc1cn(Cc2coc(-c3cccc(F)c3)n2)c(-c2ccccc2)n1 | -9%
COc1cc(CNCc2coc(-c3ccc(C(F)(F)F)cc3)n2)cc(OC)c1 | -1%
O/N=C(\NCc1cccnc1)c1ccc(Oc2cc(Cl)ccc2Cl)nc1 | 8%
COCCN/C(=N\O)c1ccnc(Oc2cc(Cl)ccc2Cl)c1 | 27%

Structure (SMILES) | % inhibition
COc1ccc(-c2nc(CNC3CCCC(C)C3C)co2)cc1 (stereo not given) | 2%
COc1cccc(CN/C(=N\O)c2cccnc2Oc2ccc(Cl)cc2)c1 | 98%
COc1ccc(Oc2nc(C)ccc2/C(=N/O)N(C)Cc2cccnc2)cc1 | -3%
Cc1cc(Oc2ccc(/C(=N/O)n3ccnc3)cn2)cc(C(C)C)c1 | 1%
CC1CCCCN1CCCNCc1coc(-c2ccco2)n1 (stereo not given) | 23%
Cc1ccc(/C(=N/O)N2C(C)CCC2C)c(OCc2ccccc2C)n1 (stereo not given) | 21%
CCN(Cc1coc(-c2cccc3ccccc23)n1)c1ccc2c(c1)OCO2 | 29%
COC(=O)C1CCN(/C(=N\O)c2cccnc2Oc2ccccc2OC(C)C)CC1 | -2%
Cc1ccc(/C(=N/O)NCc2cccs2)c(Oc2cc(Cl)ccc2Cl)n1 | 16%
CN1CCCC1CCN/C(=N\O)c1cccnc1Oc1cccc(C(F)(F)F)c1 (stereo not given) | 3%
Cc1ccc(/C(=N/O)NC2CCc3ccccc32)c(Oc2ccc(F)c(F)c2)n1 (stereo not given) | 20%
COc1ccc(Oc2ncccc2/C(=N/O)NCc2cccs2)cc1 | 37%
COc1cccc(-c2nc(CN3CCCCC3)co2)c1 | 12%
O/N=C(\NCC1CCCCC1)c1ccc(Oc2c(F)c(F)cc(F)c2F)nc1 | 40%
CC(C)c1cccc(Oc2ccc(/C(=N/O)N(C)Cc3cccnc3)cn2)c1 | 99%
COc1cc(-c2nc(CN3CCC4CCCCC4C3)co2)cc(OC)c1OC (stereo not given) | -10%
CC(C)c1ccc(N/C(=N\O)c2ccc(Oc3ccc4oc5ccccc5c4c3)nc2)cc1 | 25%
CC(C)c1cccc(Oc2cc(/C(=N/O)N3CCN(C)CC3)ccn2)c1 | 4%
O/N=C(\NCc1c(F)cccc1F)c1ccc(Oc2ccc(Cl)cc2)nc1 | 6%
Cc1cc(Oc2ccc(/C(=N/O)N3CCCC3C)cn2)cc(C(C)C)c1 (stereo not given) | 93%
COc1ccc(Oc2nc(C)ccc2/C(=N/O)N2CCSC2)cc1 | 27%
CC1CC(N/C(=N\O)c2cccnc2Oc2cc(Cl)ccc2Cl)CC(C)(C)C1 (stereo not given) | 99%
CC(C)c1ccc(Oc2ncccc2/C(=N/O)NC2CCc3ccccc32)cc1 (stereo not given) | 100%
Cc1cccc(Oc2ncccc2/C(=N/O)NC2CCC(C)CC2)c1C (stereo not given) | 20%
O/N=C(\NC1CCCCC1)c1ccnc(Oc2cccc3c2CCCC3)c1 | 99%
Cc1ccc(/C(=N/O)NC2CCc3ccccc32)c(OCc2ccccn2)n1 (stereo not given) | 5%
O/N=C(\NC1CCc2ccccc21)c1ccc(Oc2ccc(Cl)cc2)nc1 (stereo not given) | -11%

Structure (SMILES) | % inhibition
CCOc1ccccc1-c1nc(Cn2ccnc2CC)co1 | -1%
Cc1ccc(Oc2nc(C)ccc2/C(=N/O)N2CCN(C)CC2)cc1 | 19%
CCN(CCC#N)Cc1coc(-c2ccc(Cl)cc2Cl)n1 | 8%
COCCN/C(=N\O)c1ccc(Oc2cc(C)cc(C(C)C)c2)nc1 | 17%
CCOc1ccc(Oc2nc(C)ccc2/C(=N/O)N2CC(C)CC(C)C2)cc1 (stereo not given) | 8%
Cc1ccc(C)c(N2CCN(Cc3coc(-c4ccc(F)cc4)n3)CC2)c1 | -12%
CC1CCCC(NCc2coc(-c3cccc4ccccc34)n2)C1C (stereo not given) | 71%
Cc1nccn1/C(=N\O)c1cccnc1OCC(C)C | -13%
COc1ccc(Oc2cc(/C(=N/O)NC3CC(C)CC(C)(C)C3)ccn2)cc1 (stereo not given) | 14%
Cc1ccc(Oc2ncccc2/C(=N/O)NCc2cc(F)ccc2F)c2c1CCC2 | 28%
CCOc1ccc(-c2nc(CNC(CC)COC)co2)cc1 (stereo not given) | 21%
Cc1ccc(Oc2ncccc2/C(=N/O)NCc2ccncc2)c2c1CCC2 | 8%
Cc1cccc(-c2nc(CNCCCn3ccnc3)co2)c1 | -8%
Cc1ccc(/C(=N/O)N2CCC(N(C)C)C2)c(OCc2cccc(F)c2)n1 (stereo not given) | -7%
CSc1ccc(Oc2ccc(/C(=N/O)NCc3ccccc3C)cn2)cc1 | -7%
c1ccc(CN2CCN(Cc3coc(-c4cccc5ccccc45)n3)CC2)cc1 | 18%
CCN(CC)Cc1coc(-c2ccc(C)cc2)n1 | 1%
Cc1ccc(/C(=N/O)NCCN2CCCC2)c(Oc2cccc(F)c2)n1 | -3%
COc1ccc(Oc2nc(C)ccc2/C(=N/O)NC2CCc3ccccc32)cc1 (stereo not given) | 23%
O/N=C(\NCc1ccccn1)c1cccnc1Oc1ccc(F)cc1Cl | 20%
CC1CCCCC1NCc1coc(-c2ccccc2Br)n1 (stereo not given) | 11%
N/C(=N\O)c1ccc(Oc2cc(Cl)ccc2Cl)nc1 | 10%
C=CCN1CCN(/C(=N\O)c2ccc(C)nc2OCc2ccccc2F)CC1 | 3%
COc1cc(CN(C)Cc2coc(-c3ccccc3C)n2)cc(OC)c1OC | -15%
O=Cc1nccn1Cc1coc(-c2ccc(Br)cc2)n1 | 11%
CC(C)COc1ncccc1/C(=N/O)N(C)Cc1ccco1 | 11%
CCC(CC)N/C(=N\O)c1ccc(Oc2ccc3ccccc3c2)nc1 | 32%

Structure (SMILES) | % inhibition
Cc1ccc(/C(=N/O)NCCN2CCOCC2)c(Oc2ccc3ccccc3c2)n1 | 15%
COc1cc(CN(C)Cc2coc(-c3ccc(Cl)cc3Cl)n2)cc(OC)c1OC | 0%
C=COCCCNCc1coc(-c2ccc(OC)cc2)n1 | -2%
CC1CCCC(NCc2coc(-c3ccc(O)cc3)n2)C1C (stereo not given) | -13%
C=CCN(C)Cc1coc(-c2cccc(OC)c2)n1 | 27%
Cc1ccc(Oc2ccc(/C(=N/O)NCc3c(F)cccc3F)cn2)c(C)c1 | 16%
c1ccc2c(-c3nc(CNCCN4CCOCC4)co3)cccc2c1 | 7%
CCOc1ccccc1CN/C(=N\O)c1ccc(C)nc1OCc1ccccc1F | 8%
COc1ccc(CCN(C)Cc2coc(-c3ccc(Br)cc3)n2)cc1OC | 65%
CC1CCN(/C(=N\O)c2ccc(Oc3c(F)c(F)cc(F)c3F)nc2)CC1 | 9%
COCCN(CCOC)Cc1coc(-c2ccc(Cl)cc2Cl)n1 | 6%
CC1CCCCN1CCCNCc1coc(-c2cccc3ccccc23)n1 (stereo not given) | 86%
Cc1cc(Oc2nc(C)ccc2/C(N)=N/O)cc(C(C)C)c1 | 55%
Oc1ccc(-c2nc(CN3CCN(Cc4ccccc4)CC3)co2)cc1 | 18%
CC(NCc1coc(-c2ccc(Cl)cc2Cl)n1)C(C)(C)C (stereo not given) | 55%
CCC(CC)N/C(=N\O)c1cccnc1Oc1ccc(F)cc1 | 96%
CCCN/C(=N\O)c1ccc(C)nc1Oc1ccc(C)cc1OC | 22%
O/N=C(\NCc1ccco1)c1cccnc1OCc1ccccc1 | 17%
CCC(C)(C)N/C(=N\O)c1ccnc(Oc2cccc3ccc(C)nc23)c1 | 51%
CCOc1ccc(Oc2cc(/C(=N/O)NC3CCc4ccccc43)ccn2)cc1 (stereo not given) | 29%
Cc1ccc(C(C)C)c(Oc2cc(/C(=N/O)NCC3CCCCC3)ccn2)c1 | 27%
Clc1cccc(N2CCN(Cc3coc(-c4ccco4)n3)CC2)c1 | 10%
Cc1cc(C)n(/C(=N\O)c2ccnc(Oc3cc(Cl)ccc3Cl)c2)n1 | 16%
CCC(C)(C)N/C(=N\O)c1ccc(C)nc1Oc1cccc(F)c1 | 13%

Reference: ChEMBL document CHEMBL1857833, “Screening and optimization of specific chemical series against human African Trypanosomiasis (HAT)”
